According to PubChem BioAssay (NCI):
Where “and” joins values, the source holds several entries; their conditions need not be identical. Equal values may be shown once. Compounds without any hit were thinned out: in the full panel of roughly 83,000, 20% have a hit.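 Compound tested at a single concentration for 48 hours in 96-well plates; a percent growth value below 10 was scored as active.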 A number with no mark means an inactive call. Calls of active or inactive are those of the source.

Tested on: MDA-MB-468 breast
Test: NCI-60 one-dose screen, 48 h (100 = growth as untreated, 0 = no growth, -100 = all killed)
Conditions: 10 µM unless noted

Structure (SMILES) | growth
O=C1NC(=O)C(Cc2ccc(OCc3ccc(-c4ccc(Cl)cc4Cl)cc3)cc2)S1 (configuration not stated) | 14.3%
C=C1C(=O)O[C@H]2[C@H]1CC/C(COC(=O)CCC(=O)OC/C1=C/CC[C@@]3(C)O[C@H]3[C@H]3OC(=O)C(=C)[C@@H]3CC1)=C\CC[C@@]1(C)O[C@@H]21 | -39% (active)
C(=C(\C1=NCCN1)n1cnc2ccccc21)/c1ccc2ccccc2c1 | 26.2%
CC(C)CC(NC(=O)OCC1c2ccccc2-c2ccccc21)C(=O)O (configuration not stated) | 103%
Cc1ccc(Nc2ncnc3c2sc2ncccc23)cc1 | 93%
CC(=O)OCc1cc(-c2nc3ccccc3[nH]c2=O)nn1-c1ccc(Cl)cc1 | 89.3%
CCCCCCCCCCCCCCCCCCOP(=O)(O)O | 108%
COc1cc2nc(SCc3cc(OC)c(OC)c(OC)c3)n(Cc3ccccc3)c(=O)c2cc1OC | -10.1% (active)
COc1ccc(-c2cc3c4c(nc5ccccc5c4c2)CC(c2cc(OC)c(OC)c(OC)c2)O3)cc1 (configuration not stated) | 26.6%
Cn1ccnc1C(=O)/C=C/c1ccc(NC(=O)Nc2ccc(F)cc2)cc1 | 6.47% (active)
COC(=O)c1ccc2[nH]c(O)c(C(=Nc3ccc(N(C)C(=O)CN4CCN(C)CC4)cc3)c3ccc(N)cc3)c2c1 | 62%
CCOC(=O)OCC(=O)[C@@]1(O)CC[C@H]2[C@@H]3CCC4=CC(=O)CC[C@]4(C)[C@H]3[C@@H](O)C[C@@]21C | 123%
O=C1c2cccc3cc([N+](=O)[O-])cc(c23)C(=O)N1CCN1CCCC1 | -53.4% (active)
O=c1c2cccc3c(N4CCOCC4)ccc(c32)c2nc3ccccc3n12 | -63.5% (active)
Cn1c2ccc(Cl)cc2c2nn(C(=O)c3ccccc3)c(=O)nc21 | 103%
Cc1nc2cc(Nc3nc(Nc4ccc(F)cc4)nc(-c4cccs4)n3)ccc2n1Cc1ccccc1 | 33.2%
OCCNc1nc(NCCO)nc(Nc2ccc(C3=NN(c4ccc(Cl)cc4)C(c4ccc(Cl)cc4)C3)cc2)n1 (configuration not stated) | 85.7%
Cc1ccc(-c2nn(C)c(=O)c3noc(-c4ccc(C)cc4)c23)cc1 | 19.8%
CN1CCN(CCNc2nc(-c3cccc(NS(=O)(=O)c4cccc5c(N(C)C)cccc45)c3)cs2)CC1 | 42.9%

Structure (SMILES) | growth
O=[N+]([O-])c1cc(C(F)(F)F)ccc1Sc1ccc(C(F)(F)F)cc1[N+](=O)[O-] | -4.58% (active)
COc1cc(-c2nn(-c3cccc(NC(=O)Nc4ccc(Cl)c(C(F)(F)F)c4)c3)cc2-c2ccncc2)ccc1Cl | -7.22% (active)
CNC(=O)c1nn(C)c2c1C(C)(C)Cc1cnc(Nc3ccc(N4CCN(C)CC4)cc3)nc1-2 | -13.4% (active)
Cc1ccc(S(=O)(=O)Nc2ccc3cc([N+](=O)[O-])ccc3c2[N+](=O)[O-])cc1 | 54% and 88.5%
COc1cc(C2CC(=O)Nc3c2ccc2ccccc32)cc(Br)c1OC (configuration not stated) | -34.3% (active)
NC1=NC(SCc2ccccc2CCl)c2ncn(Cc3ccccc3CCl)c2N1 (configuration not stated) | -33.2% (active)
O=C1/C(=C\c2cccn2C(=O)c2ccccc2)c2ccccc2N1c1c(Cl)cccc1Cl | 46.8%
NC(Cc1ccc(O)cc1)C(=O)N/N=C/c1ccccc1O (configuration not stated) | 108%
CCOc1nc(-c2ccccc2)cc2c(O)c(C(=O)n3nc(C)cc3C)[nH]c(=O)c12 | 99.1%
COc1ccc(/C(=N/O)c2cc(F)c(F)c(OC)c2F)cc1O | 18.4%
CCC(CC(C)C)Nc1ccc(NC(CC)CC(C)C)cc1 (configuration not stated) | 71.3%
S=c1ccnc[nH]1 | 122%
NC(=O)c1c(NC(=O)c2ccccc2C(F)(F)F)sc2c1CCC(=O)C2 | 14.9%
Oc1ccc(/C=N\Nc2ccccn2)c(O)c1 | 9.5% (active)
COc1cc2oc(-c3ccc(O)cc3)cc(=O)c2c(O)c1-c1c(OC)cc(O)c2c(=O)cc(-c3ccc(O)cc3)oc12 | 36.1%
CC1OC(n2c3ccccc3c3c4c(c5c6ccccc6[nH]c5c32)C(=O)N(CCN2CCCC2)C4=O)CC(O)C1O (configuration not stated) | 26.2%
CCCCNC(=O)C(=O)NCCCC | 102%
Nc1ccccc1SC(CC(=O)c1ccccc1)c1ccc([N+](=O)[O-])cc1 (configuration not stated) | 93.4% and 81.8%
